Screens (PubChem)
A selection: hits, their analogues and other compounds. The true share with any hit is near 2.9%.
Vif imaging: blocks HIV Vif function; HEK293T cells, Vif self-association by quenched fluorescence, imaging, 24 h; inhibition, % at 7.49 µM; actives 0.35% (n = 340,000); in the data active = inhibition above about 50%, passing the limit was not always enough; inconclusive = no clear call, values can overlap the other calls; inactive = below about 31%
esBAF inh: inhibitors of esBAF chromatin remodeling in mouse ES cells; reporter increase, % at 12.5 µM; actives 2% (n = 350,000); AID 602393; Bmi1-luciferase knock-in reporter, 24 h; 100% = twice the neutral-well signal; in the data active = activation above about 40%; inconclusive = no clear call, values can overlap the other calls;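 note: 0% = median of the plate's neutral control wells and 100% = double that signal; a rise in the Bmi1 reporter signal indicates esBAF inhibition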
Glyco luc inh: N-linked glycosylation inhibition; D54 ERlucT glycosylation luciferase reporter, 24 h; percent of 100 nM tunicamycin response; reporter increase, % at 12.5 µM; actives 0.23% (n = 360,000);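 active = mean luciferase reporter signal, scaled so untreated is 0 and the glycosylation-blocking control 100, at or above a set limit in every replicate; inconclusive = mean reaches the limit but not every replicate does; inactive = mean below the limit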;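 note: luciferase carries N-glycosylation sites so blocking glycosylation raises the light; 0% = median of neutral control wells and 100% = median of 100 nM tunicamycin wells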
Wnt bcat act: activators of Wnt/beta-catenin signaling | actives 1.2% (n = 300,000) | activation, % at 9.35 µM | Wnt/beta-catenin reporter cell assay, activator, plate reader; in the data active = activation above about 30%, passing the limit was not always enough; inconclusive = no clear call, values can overlap the other calls;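 note: 0% = neutral control wells and 100% = positive control wells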
PvdQ inh: P. aeruginosa PvdQ acylase inhibition; inhibition, % at 10 µM; actives 0.063% (n = 340,000); purified PvdQ acylase, fluorescence plate reader; in the data active = inhibition above about 30%, passing the limit was not always enough; inconclusive = no clear call, values can overlap the other calls;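 note: 0% = vehicle neutral wells and 100% = reference inhibitor wells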
MITF TRPM1 HTS: MITF TRPM1 promoter activation in melanoma cells; SK-MEL-5 TRPM1-promoter luciferase, 24 h; % of positive control, neutral wells = 0; activation, % at 12.5 µM; actives 0.75% (n = 300,000); AID 588334;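 active = mean activation of at least 80% with every replicate also reaching 80%; inconclusive = mean reaches 80% but some replicate falls short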;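 note: 0% = neutral control wells and 100% = parthenolide positive control wells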
Numbers without * were called inactive; ? = inconclusive; / = no result given.

SMILES	Vif imaging	esBAF inh	Glyco luc inh	Wnt bcat act	PvdQ inh	MITF TRPM1 HTS
COc1ccc(S(=O)(=O)Nc2ccc3c(c2)CC(=O)N([C@@H](C)CO)C[C@@H](C)[C@H](CN(C)CC2CCCCC2)O3)cc1	/	1	/	/	/	/
Cc1ccc(N(Cc2ccc(C(=O)NN=C3CCN(C)CC3)cc2)S(C)(=O)=O)cc1C	64*	-5	0	/	-4	8
Cc1cc(C)c2c(N)c(C(=O)Nc3nccs3)sc2n1	-5	-76	-20	39*	-21	/
COc1cc(OC)cc(C(=O)Nc2ccc(-n3cnnn3)c(C)c2)c1	-1	/	1	-1	-12	108*
CC(=O)n1nc(-c2ccc(C)cc2)nc1NCc1ccco1	1	/	0	11	-12	105*
CO[C@H]1CN(C)C(=O)c2cc(NC(=O)c3ccccc3F)ccc2OC[C@@H](C)NC[C@@H]1C	/	0	/	/	/	/
Cc1ccc(/C(N)=N/OC(=O)c2ccc3c(c2)OCO3)cc1	/	/	-14	22	-10	72
O=C(C[C@@H]1C[C@@H]2c3cc(NS(=O)(=O)c4ccc(F)cc4)ccc3O[C@@H]2[C@H](CO)O1)NCc1ccncc1	/	-4	/	/	/	/
C=CC(=O)N1C/C(=C/c2ccc(F)cc2)C(=O)/C(=C\c2ccc(F)cc2)C1	143*	-81	-18	-9	6	-96
C[C@@H]1CCCCO[C@H](CN(C)S(=O)(=O)c2cn(C)cn2)[C@@H](C)CN([C@@H](C)CO)C(=O)c2cc(NC(=O)Nc3ccc4c(c3)OCO4)ccc2O1	/	40	/	/	/	/
COc1ccccc1Nc1nnc(C)c(=O)[nH]1	73*	3	2	/	3	-8
N#C[C@H]1[C@H](c2ccc(C#Cc3ccccc3F)cc2)[C@@H](CO)N1C(=O)C1CCOCC1	/	-22	/	/	/	/
Cc1ccc(Nc2ncccc2C(N)=O)cc1[N+](=O)[O-]	0	/	0	70*	7	91*
O=C(Nc1c(Cl)ccc2nsnc12)c1ccc([N+](=O)[O-])o1	18	3	46*	-1	3	-89
C[C@@H]1CN([C@@H](C)CO)C(=O)c2cccc(NS(C)(=O)=O)c2O[C@H]1CN(C)Cc1ccncc1	/	0	/	/	/	/
C[C@@H]1CN([C@@H](C)CO)C(=O)c2cc(NS(=O)(=O)c3cccs3)ccc2O[C@@H](C)CCCCO[C@H]1CN(C)C(=O)CCCN(C)C	/	0	/	/	/	/
COc1ccc([C@H]2Cc3cc(O)cc(O)c3C(=O)O2)cc1O	4	25	-6	41*	2	74
CCOC(=O)C(=O)c1c(-c2ccccc2)nc2ccccn12	11	/	0	-1	-9	-21
c1ccc(OCCSc2nc3ccccc3[nH]2)cc1	-6	/	0	/	-16	88*
O=C(NCC1CC1)c1cccs1	-2	/	0	0	/	/
Nc1ncnc2c1ncn2C1OC(CO)C2OC21 (stereo not drawn)	-5	/	0	-1	/	/
C[C@H](CO)N1C[C@H](C)[C@H](CN(C)C(=O)C2CC2)Oc2cc(C3=CCCCC3)ccc2S1(=O)=O	/	-2	/	/	/	/
Clc1ccc(Cn2c(/C=C/c3ccco3)nc3ccccc32)cc1	-3	/	0	34*	-7	45
COc1cccc(N2CC(O)=C(c3nc4ccccc4c(=O)[nH]3)C2=N)c1	12	13	36*	/	10	-7
O=C1C2C3C=CC(C4CC34)C2C(=O)N1/N=C/c1c[nH]c2ccccc12 (stereo not drawn)	91*	57*	1	11	-16	-1
SMILES	Vif imaging	esBAF inh	Glyco luc inh	Wnt bcat act	PvdQ inh	MITF TRPM1 HTS
Oc1ccc(CCNc2c3ccccc3nc3ccccc23)cc1O	2	-4	37*	0	-17	/
CNC(=O)/C(C#N)=C/c1ccc(-c2nc3ccccc3s2)o1	16	/	3	43*	/	/
COCC(=O)N1C[C@@H](C)[C@H](OC)CN(C)C(=O)c2ccc(NC(=O)c3cc(C)on3)cc2OC[C@H]1C	/	2	/	/	/	/
CCC(=O)Nc1ccc(NC(=O)c2ccc3c(c2)OCO3)cc1	-5	-28	0	/	-1	-9
Cn1c(NCc2ccccc2O)nc2ccccc21	1	53*	0	13	-20	?
CC(=O)c1cccc(NC(=O)NCc2ccc3c(c2)OCO3)c1	/	5	-2	2	-8	8
COC(=O)c1c(NC(=O)CCC(=O)O)sc(Cc2ccccc2)c1C	-8	/	0	7	-12	0
O=C(CNC(=O)c1ccco1)N=Nc1c(O)n(CCc2ccccc2)c2ccccc12	3	-8	34*	-10	1	-43
Cc1ccc2oc(C(=O)Nc3nnc(CC(C)C)s3)c(C)c2c1	17	/	0	0	-2	26
O=C(CCNC(=O)c1ccco1)Nc1nc(-c2ccccc2)cs1	3	53*	-3	19	/	/
CNC[C@H]1Oc2ncc(-c3ccccc3C)cc2C(=O)N([C@H](C)CO)C[C@H]1C	/	8	/	/	/	/
C[C@@H]1CCCCO[C@@H](CN(C)S(=O)(=O)c2ccc(Cl)cc2)[C@H](C)CN([C@H](C)CO)C(=O)c2cc(NC(=O)Nc3ccc(F)cc3)ccc2O1	/	0	/	/	/	/
CC(C)NC(=O)N(C)C[C@@H]1Oc2ccc(NC(=O)CCCCCC(=O)Nc3ccccc3N)cc2CC(=O)N([C@@H](C)CO)C[C@H]1C	/	3	/	/	/	/
CO[C@@H]1CN(C)C(=O)c2ccc(NC(=O)c3cnccn3)cc2OC[C@@H](C)N(CCc2ccccc2)C[C@H]1C	/	4	/	/	/	/
CC1CCCCC12NC(=O)N(CC(=O)c1ccc3c(c1)OCO3)C2=O (stereo not drawn)	-2	7	4	13	12	8
CCCc1cc2c(=O)c(-c3ccc4c(c3)OCCO4)coc2cc1OC(=O)c1ccco1	/	81*	0	/	-8	84*
O=C(COc1ccccc1Cl)N1CCc2ccccc21	0	64*	-4	21	-10	66
COc1ccc2nc3sc(C(=O)NCCCN4CCc5ccccc5C4)cc3cc2c1	-12	73*	7	16	-20	-4
CN(C)/C=N/c1sc2c(c1C#N)CCCC2	-16	19	-1	3	-11	25
CCCCCOC(=O)c1ccc(OC(=O)c2cncc(Br)c2)cc1	2	105*	2	/	-3	?
CCCCc1nnc(NC(=O)c2oc3ccc(OC)cc3c2C)s1	9	28	1	8	-10	55
Cc1noc(C)c1COC(=O)c1cc(C)n(-c2ccccc2)c1C	-41	80*	3	/	-3	/
O=C(Nc1ccc(F)cc1)Nc1ccc(Cl)cn1	-5	35	-1	/	-13	?
C[C@@H]1CN([C@@H](C)CO)C(=O)c2cc(NC(=O)CCC(F)(F)F)ccc2O[C@@H](C)CCCCO[C@@H]1CN(C)C(=O)c1ccncc1	/	-1	/	/	/	/
Nc1ccc(-c2nc3ncccc3o2)c(O)c1	1	57*	0	18	-8	95*
Cc1ccc(C(=O)Nc2nc(C(C)(C)C)cs2)s1	-21	66*	-7	/	-5	68
